LmPK inh: blocks Leishmania mexicana pyruvate kinase activity. Q27686. purified LmPK, Kinase-Glo ATP luminescence, 1 h. Potency, µM (series often up to 57.5 µM), without a hit: at the highest dose activity change, negative = inhibition, usual class: inhibitors. hit rate 0.37% among 290,000. AID 1721; further: potency means the concentration at half of the fitted maximal effect; on the % scale 0 is the no-effect control and ±100 the full control effect
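Purified LmPK (0.1 nM) converted ADP (0.1 mM) to ATP with PEP (0.5 mM) in imidazole buffer pH 7.2 with KCl and MgCl2, 1 h at room temperature. ATP was read by Kinase-Glo luminescence; data normalized to uninhibited and no-enzyme controls.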
TbPYK inhibitor: blocks Trypanosoma brucei pyruvate kinase | TbPYK enzyme, Kinase-Glo Plus ATP luminescence, 45 min | Potency, µM (titrated, usually from 76.8 µM), for the others: at the highest dose activity, negative = inhibition, hits mostly inhibitors | hit rate 0.12% among 410,000 | Q57TT1; further: potency means the concentration at half of the fitted maximal effect; on the % scale 0 is the no-effect control and ±100 the full control effect; nearly all actives have a fitted effect of over 50% in size
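In this concentration-response screen, enzyme-free wells defined baseline while DMSO plates tracked drift. Each reaction combined TbPYK, substrate, compound and 130 uM ADP for 45 min at room temperature. Kinase-Glo Plus luminescence gave the signal.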
Cycloheximide cs: counter-screen for Shiga toxin inhibitors: cycloheximide protein synthesis inhibition | cell reporter, cycloheximide protein synthesis inhibition counterscreen | max response, % | hit rate 12% among 300,000 | AID 2314; in the data active means max response mostly above about 13%, no sharp cut-off; inactive means mostly below about 14%; further: read at 38.3 µM for the half of the compounds with a filed dose; 0% is about no effect
RE007 growth inh: less growth of the S. pombe RE007 Vpr strain | S. pombe RE007 Vpr strain, BacTiter-Glo ATP luminescence, 24 h | Potency, µM (top dose mostly 92.2 µM), for inactives: at the highest dose activity change, negative = less growth, hits mostly inhibitors | hit rate 0.21% among 360,000 | AID 651644; active means well fitted falling curve with a large enough effect; inconclusive means small, poorly fitted or top-dose-only effect; inactive means no such curve, though single readings can be large or run the other way; further: potency means the concentration at half of the fitted maximal effect; on the % scale 0 is the no-effect control and ±100 the full control effect; nearly all actives have a fitted effect of over 50% in size
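Fission yeast RE007 carrying one integrated HIV-1 vpr copy, seeded at OD 0.01 in PMG+AL medium with 23 nL pinned compound. Grown 24 h at 30 degrees; viability read by BacTiter-Glo luminescence after 5 min.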
Shiga toxin inh: inhibitors of Shiga toxin in Vero cells. Vero cells, Shiga toxin protein synthesis inhibition reporter. inhibition, % at 38.7 µM. hit rate 9.2% among 290,000. AID 2315; in the data active means inhibition mostly above about 28%, no sharp cut-off; inactive means mostly below about 43%; further: 0% is about no effect
FBPA Giardia inh: inhibitors of Giardia lamblia fructose-1,6-bisphosphate aldolase; hit rate 0.71% among 290,000; A8B2U2; AID 2451; Potency, µM (highest dose often 59.6 µM), without a hit: at the top dose activity, negative = inhibition, usual class: inhibitors; purified Giardia FBPA; further: potency means the concentration at half of the fitted maximal effect; on the % scale 0 is the no-effect control and ±100 the full control effect; nearly all actives have a fitted effect of over 55% in size
Target sequence (A8B2U2 whole entry, looked up): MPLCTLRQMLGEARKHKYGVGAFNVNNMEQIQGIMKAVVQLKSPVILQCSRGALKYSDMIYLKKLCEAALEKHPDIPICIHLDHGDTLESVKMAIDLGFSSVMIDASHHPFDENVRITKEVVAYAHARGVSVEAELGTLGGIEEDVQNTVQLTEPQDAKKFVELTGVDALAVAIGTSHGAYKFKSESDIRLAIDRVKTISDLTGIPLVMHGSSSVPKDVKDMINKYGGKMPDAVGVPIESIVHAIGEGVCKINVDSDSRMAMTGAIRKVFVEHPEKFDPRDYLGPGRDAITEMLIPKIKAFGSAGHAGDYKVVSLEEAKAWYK
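40 nM FBPA preincubated 10 min at RT with compound (up to 57.5 uM final), then substrate plus GAPDH/TPI/NAD/arsenate coupling and diaphorase/resazurin added. Fluorescence read after 20 min at RT, 525/598 nm.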
* = called active by the depositor; ? = inconclusive; · = not tested or not shown. Shown is part of a subset that was picked to be rich in hits. Unless noted, the call rests on the fitted dose curve; in most records, active means well fitted curve in the direction sought with a large enough effect; inconclusive means small, poorly fitted or top-dose-only effect, or another doubt; inactive means no such curve, though single readings can be large; an effect the other way counts as inactive or inconclusive.

SMILES | LmPK inh | TbPYK inhibitor | Cycloheximide cs | RE007 growth inh | Shiga toxin inh | FBPA Giardia inh
COc1ccc(NC(=O)N2CCC3(CC2)OCCO3)cc1 | -0.1% | -4.9% | 26.7* | -13.3% | 35.3 | 0.2%
Cn1nc(-c2ccc(OCC(=O)Nc3cccc(C(F)(F)F)c3)cc2)c2ccccc2c1=O | · | 3.5% | · | · | · | ·
CC1(C(=O)NS(=O)(=O)c2ccc(Br)cc2)CCN1C(=O)CCC1CCCC1 (configuration not stated) | · | 3.7% | · | 8.7% | · | ·
CCOc1ccc(S(=O)(=O)N2CCN(C(=O)CN3C(=O)NC(C)(C)C3=O)CC2)cc1 | · | 3.1% | · | -1.0% | · | ·
Cc1cc(C)cc(Nc2ncc3c(n2)CCCC3=O)c1 | -11.5% | 2.1% | 17.0* | 4.6% | 22.6 | -0.8%
CC(=Nc1cc(C(=O)c2ccccc2)ccc1N)C1=C(O)CC(C)(C)CC1=O | -0.1% | -7.2% | 29.2* | 0.6% | 124.6* | ?
Cc1ccc(C(=O)NCCC(C)C)cc1NC(=O)c1nsc2ccccc12 | · | -7.6% | · | · | · | ·
CCc1ccccc1NC(=O)Cn1nc(N2CCN(c3ccccc3OC)CC2)ccc1=O | · | -5.8% | · | · | · | ·
O=C(NC1CC1)C(=O)c1c[nH]c2ccccc12 | -2.0% | 0.7% | 19.1* | 4.5% | 99.9* | 2.5%
COc1ccccc1-n1nc(-c2ccccc2)c2cnc3cc(C(F)(F)F)ccc3c21 | · | 1.0% | · | · | · | ·
COc1cccc(-c2ccc(NC(=O)C3CCCN(Cc4cccc(C)n4)C3)cc2)c1 (configuration not stated) | · | -11.0% | · | 7.6% | · | ·
COc1ccc(OC)c(NC(=O)c2cc3c(=O)n4cccc(C)c4nc3n2C)c1 | · | 3.7% | · | · | · | ·
COc1ccc(C(=O)NCc2ccccc2CN2CCCC2)cc1S(=O)(=O)N1CCOCC1 | · | 0.8% | · | -3.6% | · | ·
CCOC(=O)c1c(C)[nH]c(N=Nc2ccccc2C)c1C | 6.6% | 3.6% | 38.1* | -23.2% | 80.6* | -6.0%
Cc1cc(C)c(S(=O)(=O)NCC(c2ccc(N(C)C)cc2)N2CCOCC2)c(C)c1 (configuration not stated) | · | 0.7% | · | · | · | ·
CNc1oc(-c2ccc(COc3ccc(C)cc3)o2)nc1C#N | · | -6.0% | · | · | · | ·
Cc1ccc2c(c1)NC(=O)CC(c1ccccc1)=N2 | 2.9% | 1.6% | 40.1* | -6.7% | 63.0* | 2.7%
COc1ccc2ccccc2c1C1CC(=O)N2CN(C3CCCCC3)CSC2=C1C#N (configuration not stated) | 4.3% | ? | -3.2 | -0.2% | -8.3 | ?
CCN(CC)C(=O)CSc1nc(N)c(C#N)c(-c2cccs2)c1C#N | 5.8% | -8.7% | -3.9 | 15.9% | -7.7 | 3.6%
COc1ccc(C(=O)Nc2ccc3c(c2)OCCO3)c(OC)c1 | · | -11.6% | · | -6.3% | · | ·
Cc1cc2nc(C3CCCN(C(=S)Nc4ccccc4C)C3)[nH]c2cc1C (configuration not stated) | 1.7% | -2.1% | 32.9* | 7.8% | 28.1 | -1.5%
CCOC(=O)c1ccc(NC(=O)CN(C)S(=O)(=O)c2ccc(Br)s2)cc1 | 0.7% | 2.7% | 16.4* | 4.5% | 22.8 | -0.9%
CSc1nc(N)c2ncn([C@H]3O[C@H](COP(=O)(O)OP(=O)(O)OP(=O)(O)O)[C@@H](O)[C@@H]3O)c2n1 | · | · | · | · | · | 6.7%
O=C(/C=C/c1ccco1)Oc1cc(Br)cc(/C=N/NC(=O)c2ccccc2O)c1 | 6.2% | 2.4% | 39.0* | -28.4% | 21.6 | -8.4%
Cn1cc(Cl)c(C(=O)Nc2cccc(Cl)c2Cl)n1 | -0.9% | -1.7% | 41.6* | -8.5% | 29.3 | -1.0%
CCCOc1ccc(-c2nnc(-c3cccs3)o2)cc1 | -2.2% | -9.7% | 51.3* | 4.1% | 106.5* | 7.1%

Assay outcomes deposited in PubChem by National Center for Advancing Translational Sciences (NCATS).
